# From PubChem
# This is a sample that favours compounds with a hit; in the whole collection about 5.2% have one here.
# esBAF inh: blocks esBAF chromatin remodeling in mouse ES cells; Bmi1-luciferase knock-in reporter, 24 h; 100% = twice the neutral-well signal; reporter increase, % at 12.5 µM; 350,000 tested, 2% active; AID 602393; in the data active = activation above about 40%; inconclusive = no clear call, values can overlap the other calls;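 note: 0% = median of the plate's neutral control wells and 100% = double that signal; a rise in the Bmi1 reporter signal indicates esBAF inhibition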
# NadD inh: NadD (S. aureus) enzyme inhibition | inhibition, % at 20 µM | purified NadD enzyme, colorimetric absorbance read-out | AID 602399 | 360,000 tested, 0.78% active; in the data active = inhibition above about 26%
# NR3A LBD binder: NR3A (human) ligand-binding domain modulation; Tm shift relative to glycine control, % at 25 µM; AID 1259313; NR3A LBD differential scanning fluorimetry, Tm shift; 0% = protein alone, 100% = glycine-bound protein; 340,000 tested, 2.5% active;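 active = melting temperature shift of at least 10% of the positive control shift, at one fixed dose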
# SMARCA2 act: SMARCA2 function activation, primary screen; 370,000 tested, 1% active; MG213 cells, MMTV-luciferase reporter, dexamethasone, overnight; activation, % at 9.1 µM; AID 652017; in the data active = activation above about 7.8%;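 note: 0% = vehicle wells and 100% = reference activator wells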
# SKN-1 block: C. elegans SKN-1 inhibition; C. elegans VP596 Pgst-4::GFP/RFP ratio, acrylamide-induced, 24 h; inhibition, % at 21.8 µM; 360,000 tested, 0.49% active; AID 624304;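 active = interference check ratio from 0.5 to 1.5 plus GFP to RFP signal ratio inhibition reaching or exceeding a fixed threshold, cut at about 30% in these data, passing the limit was not always enough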
# Vif imaging: blocks HIV Vif function | HEK293T cells, Vif self-association by quenched fluorescence, imaging, 24 h | inhibition, % at 7.49 µM | 340,000 tested, 0.35% active; in the data active = inhibition above about 50%, passing the limit was not always enough; inconclusive = no clear call, values can overlap the other calls; inactive = below about 31%
# SMARCA2 conf: SMARCA2 activation, confirmation screen. shares compounds with SMARCA2 act. MG213 cells, MMTV-luciferase with dexamethasone, luminescence, overnight; MG213 cells expressing E1A, Rb sequestered; DMSO wells 0%, reference activator 100%. activation, % at 9.1 µM. 3,500 tested, 30% active. AID 652260;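 active = activation above its plate's cutoff, the mean activation of tested wells plus 3 SD, cut at about 7.9% in these data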
# VP16 Luc act: GAL4-VP16 reporter activation counter-screen; activation, % at 9.1 µM; shares compounds with SMARCA2 act; 3,500 tested, 41% active; HEK293 GAL4-VP16 pG5luc reporter, luciferase luminescence; scaled: DMSO wells 0%, SAHA wells 100%; AID 686939;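 active = activation above the solvent-only control well mean plus 3 SD, averaged across control plates, cut at about 5.2% in these data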
# * hit, by the source's call; ? = inconclusive; / = no result shown.
SMILES,esBAF inh,NadD inh,NR3A LBD binder,SMARCA2 act,SKN-1 block,Vif imaging,SMARCA2 conf,VP16 Luc act
CCc1ccc(/C=C2\Oc3ccc(C(=O)OC)cc3C2=O)cc1,/,0.2,-1.2,10.1*,9.5,1.0,3.2,6.5*
COc1ccc(OC)c2sc(N(CCCN(C)C)C(=O)CCS(=O)(=O)c3ccccc3)nc12,/,-3.3,1.8,9.9*,-5.5,8.2,-15.4,-0.8
Cc1cc(NS(=O)(=O)c2ccc(NC(=O)CSc3nnc(-c4ccc(Cl)cc4)n3Cc3ccco3)cc2)nc(C)n1,/,/,/,9.5*,/,/,-3.3,-0.6
Cc1nn(-c2ccccc2)c(C)c1/C=N/NC(=O)c1cc(C(C)(C)C)[nH]n1,3.6,4.3,-1.1,2.1,4.6,-11.2,/,/
C[C@@H]1CCCCO[C@H](CN(C)C(=O)Nc2ccc(C(F)(F)F)cc2)[C@H](C)CN([C@@H](C)CO)C(=O)c2cc(NC(=O)C3CCCCC3)ccc2O1,0.3,/,/,/,/,/,/,/
CCC(C)c1ccc(N(C(=O)c2ccco2)C(C(=O)NC2CCCC2)c2cccnc2)cc1 (centres undefined),86.0*,-3.4,0.8,8.1*,24.1,7.4,3.8,5.2*
O=C(NCCc1ccc(F)cc1)c1cc2ccccn2n1,/,/,/,16.5*,/,/,4.4,7.3*
CCN(CC)S(=O)(=O)c1ccc(OC)c(NC(=O)c2ccc([N+](=O)[O-])cc2)c1,/,-12.8,5.1,-1.1,0.3,-3.3,/,/
O=C(NN=C1CCCCCCC1)c1ccc(F)cc1,/,2.0,-0.5,3.1,-3.4,0.4,/,/
O=C(C[C@H]1CC[C@H]2[C@@H](COC[C@H](O)CN2S(=O)(=O)c2ccccc2)O1)NCc1ccc(-c2ccccc2)cc1,6.1,/,/,/,/,/,/,/
O=C(Cc1ccncc1)NCC[C@H]1CC[C@H](NC(=O)Nc2ccc(F)cc2)[C@H](CO)O1,0.8,/,/,/,/,/,/,/
COc1ccc(Oc2nc(-c3ccccn3)nc3ccccc23)cc1,/,11.8,-0.6,8.3*,1.0,-0.8,-6.2,-1.5
COc1cccc(/C=N/Nc2nnc(C)n2N)c1OCc1ccccc1Cl,/,1.0,-6.4,15.9*,8.7,-3.2,0.1,0.8
CCC(C)NC(=O)C1CCN(S(=O)(=O)c2ccc3[nH]c(=O)ccc3c2)CC1 (centres undefined),-5.0,0.5,1.6,-3.1,3.4,9.2,/,/
Cc1c(C(=O)Nc2ccc3c(c2)OCO3)oc2ccccc12,50.1*,-9.2,0.8,9.7*,-13.8,-6.1,-0.3,11.0*
Cc1nc(-c2ccc(C(=O)Nc3cccc(F)c3)cc2)cs1,-57.5,-4.2,0.3,-3.8,-0.1,-22.8,/,/
CCN(CC)C(=O)Oc1ccc2c(=O)c(-c3ccccc3)coc2c1,26.1,-8.1,-4.4,12.7*,13.0,-15.2,7.8,11.4*
CC(=O)Nc1ccc(NCN2C(=O)[C@@H]3[C@H]4CC[C@H](C4)[C@@H]3C2=O)cc1,8.5,-1.7,-3.6,8.9*,5.5,/,-3.5,0.2
CC(=O)Nc1ccc(OS(=O)(=O)c2ccccc2C)cc1,/,-6.8,0.6,-3.0,-0.6,-9.0,/,/
[O-][n+]1ccccc1/C=C/c1ccccc1,/,1.5,0.2,3.9,-6.5,3.5,/,/
CCCC(C)NC(=O)CN(Cc1ccco1)S(=O)(=O)c1ccccc1 (centres undefined),4.8,2.5,-0.3,14.8*,1.0,2.2,-3.6,-0.8
C/C(=N/NC(=O)c1ccco1)c1cccc(NC(=O)c2ccc(C)o2)c1,15.3,8.1,-8.4,8.8*,-1.0,4.9,-0.6,2.8
CC(C)(C)C(=O)N1CCN(c2ccc(NC(=O)c3ccc([N+](=O)[O-])o3)cc2)CC1,-27.8,-3.4,0.8,9.8*,6.5,1.0,1.5,4.2
CN1CCN(C(=S)NC(=O)/C=C/c2ccccc2)CC1,-0.6,1.1,-1.6,8.3*,9.4,-0.7,1.2,0.9
c1coc(-c2nc3c4ccccc4ccn3c2Cc2ccsc2)c1,/,/,/,20.3*,/,/,16.1*,4.8
CCCNC(=O)[C@@H]1[C@@H](CO)[C@@H]2Cn3c(ccc(/C=C/c4ccccc4)c3=O)[C@@H]2N1CC,-2.5,/,/,/,/,/,/,/
